Assay outcomes: PubChem, National Center for Advancing Translational Sciences (NCATS)
This excerpt belongs to a sample that is enriched for hits.
FBPA Giardia inh: Giardia lamblia aldolase inhibition; A8B2U2; purified Giardia FBPA; Potency, µM (titrated, usually from 59.6 µM), for the others: top-dose activity, negative = inhibition, usual class: inhibitors; hit rate 0.71% among 290,000; AID 2451; note: potency is the fitted concentration of half-maximal effect; % is set by controls: 0 for no effect and ±100 for the full control effect; nearly all actives have a fitted effect of over 55% in size
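Giardia FBPA (40 nM reagent) was preincubated 10 min at RT with compound (up to 57.5 uM final), then substrate plus GAPDH/TPI/NAD/arsenate coupling system with diaphorase/resazurin was added; resorufin fluorescence (525/598 nm) was read after 20 min.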
TbPYK inhibitor: T. brucei pyruvate kinase inhibition. Q57TT1. TbPYK enzyme, Kinase-Glo Plus ATP luminescence, 45 min. Potency, µM (doses to about 76.8 µM), without a hit: at the top dose activity, negative = inhibition, most hits filed as inhibitors. hit rate 0.12% among 410,000; note: potency is the fitted concentration of half-maximal effect; % is set by controls: 0 for no effect and ±100 for the full control effect; nearly all actives have a fitted effect of over 50% in size
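Luminescence from Kinase-Glo Plus, added after a 45-minute room-temperature reaction, served as the end-point read-out. The enzyme and substrate were preincubated with compound before ADP (130 uM final) initiated turnover. Concentration-effect curves came from normalized qHTS data.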
LmPK inh: inhibitors of Leishmania mexicana pyruvate kinase; Potency, µM (top dose mostly 57.5 µM), for inactives: top-dose activity change, negative = inhibition, hits mostly inhibitors; AID 1721; hit rate 0.37% among 290,000; purified LmPK, Kinase-Glo ATP luminescence, 1 h; Q27686; note: potency is the fitted concentration of half-maximal effect; % is set by controls: 0 for no effect and ±100 for the full control effect
Target sequence (Q27686 whole entry, looked up): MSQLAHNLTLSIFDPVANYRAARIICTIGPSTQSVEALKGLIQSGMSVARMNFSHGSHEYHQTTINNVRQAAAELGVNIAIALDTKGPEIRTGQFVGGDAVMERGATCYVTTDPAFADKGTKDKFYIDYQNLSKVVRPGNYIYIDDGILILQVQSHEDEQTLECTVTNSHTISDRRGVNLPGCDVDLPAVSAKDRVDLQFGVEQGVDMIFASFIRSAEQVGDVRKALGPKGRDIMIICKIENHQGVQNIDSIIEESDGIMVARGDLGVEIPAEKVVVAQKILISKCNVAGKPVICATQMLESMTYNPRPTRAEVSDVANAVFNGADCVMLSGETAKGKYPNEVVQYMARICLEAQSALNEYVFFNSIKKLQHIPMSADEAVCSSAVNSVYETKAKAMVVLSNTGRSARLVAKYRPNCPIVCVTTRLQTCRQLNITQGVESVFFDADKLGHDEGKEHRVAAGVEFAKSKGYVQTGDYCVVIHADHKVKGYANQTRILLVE
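qHTS format; LmPK 0.1 nM; substrates PEP 0.5 mM and ADP 0.1 mM. One-hour room-temperature incubation, then coupled luciferase luminescence; 0.5 nM enzyme wells mark activation.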
Shiga toxin inh: blocks Shiga toxin action in Vero cells. hit rate 9.2% among 290,000. AID 2315. inhibition, % at 38.7 µM. Vero cells, Shiga toxin protein synthesis inhibition reporter; in the data active = inhibition mostly above about 28%, no sharp cut-off; inactive = mostly below about 43%; note: 0% is about no effect
RE007 growth inh: less growth of the S. pombe RE007 Vpr strain; S. pombe RE007 Vpr strain, BacTiter-Glo ATP luminescence, 24 h; Potency, µM (highest dose often 92.2 µM), for the others: at the top dose activity change, negative = less growth, most hits filed as inhibitors; hit rate 0.21% among 360,000; AID 651644; active = well fitted falling curve with a large enough effect; inconclusive = small, poorly fitted or top-dose-only effect; inactive = no such curve, though single readings can be large or run the other way; note: potency is the fitted concentration of half-maximal effect; % is set by controls: 0 for no effect and ±100 for the full control effect; nearly all actives have a fitted effect of over 50% in size
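Fission yeast strain RE007, carrying one chromosomally integrated HIV-1 vpr copy, was seeded at OD 0.01 in PMG+AL medium with 23 nL pinned compound. After 24 h at 30 °C and 99% humidity, viability was read by BacTiter-Glo luminescence.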
CHX counter: counter-screen hit for Shiga toxin inhibitors, cycloheximide | cell reporter, cycloheximide protein synthesis inhibition counterscreen | max response, % | hit rate 12% among 300,000 | AID 2314; in the data active = max response mostly above about 13%, no sharp cut-off; inactive = mostly below about 14%; note: read at 38.3 µM for the half of the compounds with a filed dose; 0% is about no effect
* hit, by the source's call; [ ] = another dose, or the depositor's remark. Unless noted, calls come from the whole dose curve; as a rule, active = well fitted curve in the direction sought with a large enough effect; inconclusive = small, poorly fitted or top-dose-only effect, or another doubt; inactive = no such curve, though single readings can be large; an effect the other way counts as inactive or inconclusive.

COc1cccc(NC(=O)CN(C)CC(=O)Nc2cccc(C(F)(F)F)c2)c1 was read as FBPA Giardia inh 8%, TbPYK inhibitor -10%, LmPK inh 0%, Shiga toxin inh -7, RE007 growth inh -3% and CHX counter 2.
For O=C(CCS(=O)(=O)c1ccccc1)Nc1cccc(-c2nc3ccccc3s2)c1 the results were FBPA Giardia inh 0%, TbPYK inhibitor 5%, LmPK inh -1%, Shiga toxin inh 79*, RE007 growth inh 2% and CHX counter 57*.
`O=c1[nH]cnc2nc(-c3ccccc3)c(-c3ccccc3)nc12` gave FBPA Giardia inh -3%, TbPYK inhibitor 4%, LmPK inh 3%, Shiga toxin inh -9, RE007 growth inh 15% and CHX counter -1.
`Cc1nn(-c2ccccc2)c2c1N(CC(=O)N1CCN(c3cccc(Cl)c3)CC1)C(=O)CS2` gave TbPYK inhibitor -8%.
For O=C(Nc1ccc(-c2nc3ncccc3o2)cc1)c1ccc(Br)o1 the results were FBPA Giardia inh 2%, TbPYK inhibitor 4%, LmPK inh 2%, Shiga toxin inh -28, RE007 growth inh -21% and CHX counter 9.
Screening Cc1ccc(S(=O)(=O)N[C@H]2COC(=O)[C@@H](Cc3ccccc3)NC(=O)[C@@H](C)COC(=O)C/C=C\[C@@H]2C)cc1 returned FBPA Giardia inh 3%[12.9 µM].
O=S(=O)(/N=C(/Nc1nc2ccccc2s1)c1ccccc1)c1ccccc1 was read as TbPYK inhibitor -6% and RE007 growth inh 19%.
`O=C(Nc1ccncc1)Nc1cccc(Cl)c1` gave FBPA Giardia inh 6%, TbPYK inhibitor -2%, LmPK inh 1%, Shiga toxin inh 20, RE007 growth inh -8% and CHX counter 16*.
For COc1cc2c(cc1NC(=O)COc1ccccc1OC)oc1ccccc12 the results were FBPA Giardia inh 2%, TbPYK inhibitor inconclusive, LmPK inh 4%, Shiga toxin inh 36, RE007 growth inh 2% and CHX counter 5.
For COCCCN(Cc1ccco1)C(=O)c1cc2c(s1)-c1ccccc1OC2 the results were TbPYK inhibitor 2%.
For CO[C@@H]1COC(=O)C/C=C\[C@H](C)COC(=O)[C@H](C)NC(=O)C/C=C\[C@H]1C the results were FBPA Giardia inh 2%[12.9 µM].
Screening Cc1cccc(C)c1Nc1n[nH]c(=S)s1 returned TbPYK inhibitor 13µM* and RE007 growth inh 0%.
Cc1ccc(C(=O)NC(=S)NCC2CCCO2)cc1Br (centres undefined) was read as FBPA Giardia inh -1%, TbPYK inhibitor -17%, LmPK inh -4%, Shiga toxin inh 78*, RE007 growth inh inconclusive and CHX counter 52*.
`CCN1C(=O)NC(=O)/C(=C\c2ccc(N3CCOCC3)cc2OC)C1=O` gave FBPA Giardia inh -11%, LmPK inh -2%, Shiga toxin inh 56* and CHX counter 67*.
Screening Cc1ccc(C)c(NC(=O)CSc2nnc(-c3cc4occc4n3C)n2-c2ccccc2C)c1 returned TbPYK inhibitor -3%.
Fc1cc(Br)ccc1Nc1nc2ccccc2n2nnnc12 was read as FBPA Giardia inh 1%, TbPYK inhibitor -5%, LmPK inh 3%, Shiga toxin inh 42*, RE007 growth inh 1% and CHX counter 27*.
Cc1ccc2occ(CC(=O)N(Cc3ccccc3Cl)C3CCS(=O)(=O)C3)c2c1 (centres undefined) was read as TbPYK inhibitor -10%.
O=C(CCNC(=O)c1ccccc1Cl)Nc1nc(-c2ccccc2Cl)cs1 was read as FBPA Giardia inh -3%, TbPYK inhibitor 0%, LmPK inh 1%, Shiga toxin inh 40, RE007 growth inh -2% and CHX counter 22*.
Screening O/N=C(\c1ccccn1)C1CC1c1ccccc1 (centres undefined) returned FBPA Giardia inh -8%, TbPYK inhibitor 0%, LmPK inh -7%, Shiga toxin inh -13, RE007 growth inh 23% and CHX counter 12.
